Source: PubChem BioAssay (National Center for Advancing Translational Sciences (NCATS))
TDP1 cell CPT: DT40-hTDP1 cell growth loss with CPT; chicken DT40 Tdp1-/-;hTDP1 cells + 20 nM CPT, ATP luminescence, 48 h; Potency, µM (top dose mostly 46.2 µM), for the others: top-dose activity change, negative = growth inhibition, actives largely listed as inhibitors; 420,000 tested, 12% active; AID 686979; also: % is scaled to controls: 0 for no effect and ±100 for the full control effect; nearly all actives have a fitted effect of over 55% in size
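Chicken DT40 Tdp1-/- cells complemented with human TDP1, 400 cells/well, exposed to compounds plus 20 nM camptothecin for at least 48 h at 37 C; viability read as ATP content by CellTiter-Glo luminescence.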
HT1080NT lethal: kills 2HG-producing HT-1080-NT fibrosarcoma cells. HT-1080-NT fibrosarcoma viability, CellTiter-Glo ATP luminescence, 48 h. Potency, µM (doses to about 46.1 µM), inactives show top-dose activity, negative = less viability, most hits filed as cytotoxic. 360,000 tested, 1.6% active;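 also: NT is the 2HG producing partner of a matched IDH1 knockdown line; 0% = DMSO-treated cells and -100% = media-only wells without cells; nearly all actives have a fitted effect of over 55% in size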
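Toxicity toward the 2HG-producing NT line was scored as %Activity, normalised to DMSO and no-cell wells, from CellTiter-Glo luminescence after 48 hours' treatment.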
DT40 TDP1 no CPT: qHTS for Inhibitors of human tyrosyl-DNA phosphodiesterase 1 (TDP1): qHTS in cells in absence of CPT | DT40 Tdp1-/- hTDP1 cells, no CPT, ATP luminescence, 48 h | 420,000 tested, 15% active | Potency, µM (series often up to 46.2 µM), for inactives: top-dose activity change, negative = growth inhibition, usual class: inhibitors; also: % is scaled to controls: 0 for no effect and ±100 for the full control effect; nearly all actives have a fitted effect of over 55% in size
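Seeded 400 DT40-hTDP1 cells/well (vehicle DMSO, no 20 nM CPT); pinned compounds; ≥48 hr at 37 °C; CellTiter-Glo luminescence as viability measure.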
HT1080 IDH1KD tx: toxicity to HT-1080 IDH1 knockdown cells (counter line) | 360,000 tested, 2% active | HT-1080 IDH1 knockdown viability, ATP luminescence, 48 h | Potency, µM (series often up to 46.1 µM), for the others: at the highest dose activity, negative = toxicity, most hits filed as cytotoxic;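 also: 0% = DMSO wells and -100% = cell-free medium wells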
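IDH1KD HT-1080 cells, 750/well, RPMI + 5% FBS; compound pinned after 2 h settling; 48 h, 37 °C; CellTiter-Glo luminescence; % activity normalised to DMSO and no-cell wells; curves fitted, classed by r2 and efficacy.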
HepG2 tox: kills HepG2 cells in TGF-b inhibitor counter-screen; HepG2 CAGA-GFP viability, ATP luminescence, 18 h; Potency, µM (highest dose often 46.1 µM), inactives show at the highest dose activity change, negative = cytotoxicity, usual class: cytotoxic; 410,000 tested, 0.76% active; AID 588856
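CellTiter-Glo luminescence gave cytotoxicity after 18 hours at 37 degrees C. The cells were HepG2 CAGA-GFP in 1% FBS DMEM, stimulated with 500 pg/mL TGF-beta after compound addition. %Activity was normalised to no-cell wells (complete cell-killing) and DMSO (no toxicity), and curves were fitted and classified.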
TGFb inhibitor: TGF-b pathway inhibition. 410,000 tested, 1.2% active. Potency, µM (top dose mostly 46.1 µM), for the others: at the highest dose activity, negative = inhibition, most hits filed as inhibitors. HepG2 CAGA-GFP TGF-b/SMAD3 reporter, GFP fluorescence, 18 h; TGF-beta stimulated, 500 pg/mL final; also: % is scaled to controls: 0 for no effect and ±100 for the full control effect; nearly all actives have a fitted effect of over 65% in size
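First, reporter cells (HEPG2 CAGA-GFP) rested 2 h at 37 degrees C. Next, compounds were pinned in and TGF-beta added to 500 pg/mL final. After 18 h, GFP was imaged per cell and summed per well.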
Starred values were filed as active, the others as inactive; ? = inconclusive; · = no result shown; [ ] = another dose, or the depositor's remark. An excerpt weighted towards active compounds, which were near 17% of everything screened. Calls follow the shape of the dose curve; as a rule, active = well fitted curve in the direction sought with a large enough effect; inconclusive = small, poorly fitted or top-dose-only effect, or another doubt; inactive = no such curve, though single readings can be large; an effect the other way counts as inactive or inconclusive. Potency is read from the fitted curve at half-maximal effect.

SMILES	TDP1 cell CPT	HT1080NT lethal	DT40 TDP1 no CPT	HT1080 IDH1KD tx	HepG2 tox	TGFb inhibitor
Cc1nc2ccc(NC(=O)CCS(=O)(=O)c3ccc(Cl)cc3)cc2s1	12µM*	0%	15µM*	-2%	-21%	?
COCCSc1nc2c([nH]c3ccccc32)c(=O)n1-c1ccc(OC)c(OC)c1	-21%	·	?	·	-39%	-1%
CCOc1ccc(NC(=O)CN(C)C(=O)c2c(-c3c(F)cccc3Cl)noc2C)cc1OCC	?	-4%	-21%	-4%	-24%	-7%
O=C(CSc1nnc(-c2ccc(S(=O)(=O)N3CCCC3)cc2)o1)NCc1ccccc1	23µM*	-26%	18µM*	-9%	-7%	?
O=C(Nc1ccc(N2CCN(C(=O)c3ccccc3)CC2)c(Cl)c1)c1ccc(Br)o1	23µM*	7.1µM*	21µM*	?	-34%	-4%
CCCc1ccc(-c2cc(NC(=O)CSc3nnc(N)s3)n(-c3ccccc3)n2)cc1	23µM*	16µM*	21µM*	?	-17%	?
CCOc1ccc(Nc2nnc(SCc3nc4ccccc4c(=O)[nH]3)s2)cc1	18µM*	-7%	18µM*	3%	-17%	-25%
Cc1c(Br)c([N+](=O)[O-])nn1CC(=O)N1CCN(C23CC4CC(CC(C4)C2)C3)CC1	-19%	-6%	-23%	-3%	0%	-14%
O=c1[nH]c(NCc2ccco2)nnc1Cc1ccccc1Cl	6.5µM*	?	4.1µM*	?	-18%	2%
COc1ccc(S(=O)(=O)N2c3ccccc3OCC2c2ccccc2)cc1 (stereo not drawn)	18µM*	?	23µM*	?	-11%	12%
COc1ccccc1CN(C)C(=O)c1cc(S(=O)(=O)N2CCCCCC2)ccc1OC	?	-12%	?	-13%	-15%	-7%
CCN1CCCC1CNC(=O)c1cnn(-c2nccc(-c3ccccc3OC)n2)c1-c1ccco1 (stereo not drawn)	?	·	7.3µM*	·	·	·
OCCCCNCc1ccc(OCc2ccc(Cl)cc2Cl)cc1	21µM*	?	23µM*	?	10µM*	?
N#Cc1ccc(CN2CCN(C(=O)c3ccccc3)CC2)c(Cl)c1	-17%	1%	-2%	13%	-16%	21%
CCOc1ccc(CNC(=S)N/N=C/c2ccc(OC)c(OC)c2)cc1	-17%	-1%	?	16%	1%	?
CCOc1ccc(C2c3c(oc4ccc(C)cc4c3=O)C(=O)N2CCCN(C)C)cc1 (stereo not drawn)	2%	·	-6%	·	2%	16%
COc1cccc(C(=O)Nc2c(C(=O)c3ccc(F)cc3)oc3ccccc23)c1	-14%	·	-6%	·	-25%	0%
CCOc1ccc(S(=O)(=O)N2CCN(C(=O)CN3C(=O)NC(C)(C)C3=O)CC2)cc1	-13%	9%	16%	0%	2%	1%
CN(CC(=O)Nc1ccc(Cl)c(C(F)(F)F)c1)C(=O)c1ccccc1SCC(=O)N1CCCC1	18µM*	-11%	?	-21%	-39%	?
CN(C)Cc1c(C(=O)N/N=C/c2ccc(OCc3c(F)cccc3Cl)cc2)nnn1-c1nonc1N	?	-11%	13µM*	1%	-10%	4%
CCOc1ccc(CN(C)CC(=O)Nc2ccc3c(c2)CCC3)cc1OC	?	-24%	16µM*	-11%	-6%	-2%
Cc1cccc(CN2CCN(C(=O)CCl)CC2)c1	15µM*	-4%	16µM*	?	-41%	?
CCCCC1=CC2=C(c3ccco3)C(=O)C(C)(OC(=O)c3ccc(OC)cc3)C(=O)C2=CN1CCCCO (stereo not drawn)	?	-4%	?	5%	8%	-9%
Cc1noc(C)c1S(=O)(=O)N(C)CC(=O)Nc1ccc(F)cc1	-9%	5%	-5%	-6%	-3%	3%
CCOC(=O)c1sc(NNC(=O)c2ccc(C)cc2)nc1C	-33%	-10%	?	-23%	-54%	0%
SMILES	TDP1 cell CPT	HT1080NT lethal	DT40 TDP1 no CPT	HT1080 IDH1KD tx	HepG2 tox	TGFb inhibitor
CCOCC(=O)Nc1c(C(=O)N2CCN(c3ncccn3)CC2)oc2ccccc12	?	0%	12µM*	-2%	-28%	-6%
COc1ccc2c(c1)CCCN2S(=O)(=O)c1ccc(Cl)cc1	23µM*	-3%	15µM*	-24%	1%	?
O=C(O)c1cc(-c2ccco2)nc2ccccc12	-4%	0%	0%	6%	-5%	-2%
CCOc1ccc(/C=N/NC(=O)c2cc(-c3ccco3)nc3ccccc23)cc1	?	?	23µM*	-13%	-14%	-2%
COc1cc(CC(CC(=O)c2ccc3c(c2)OCO3)C(=O)O)cc(OC)c1OC (stereo not drawn)	15%	16%	1%	2%	-28%	4%
Cc1ccc(C(=O)N2CCc3cc(CNS(=O)(=O)c4cccs4)ccc32)cc1	15µM*	·	18µM*	·	-51%	-21%
C[N+]1(CCCOC(=O)C2(c3ccccc3)CCCC2)CCOCC1	1%	-4%	-17%	-2%	11µM*	?
CCc1cc(C(=O)N/N=C/c2ccc(O)cc2)c2ccccc2n1	-27%	?	8.2µM*	?	0%	1%
Clc1ccc(-c2nc3ccc(Cl)cn3c2Cc2ccsc2)cc1	-27%	-29%	?	?	-13%	?
COc1ccc(-c2csc(NC(=O)CSc3nc(C)cs3)n2)cc1	-30%	14%	?	5%	4%	9%
Cc1ccccc1/C=N/N1CCN(c2ccccc2)CC1	12%	10%	10%	18%	11%	5%
COc1ccccc1-c1noc(CCC(=O)Nc2cc(C(F)(F)F)ccc2Cl)n1	-21%	-8%	?	-2%	-10%	0%
